# Source: ChEMBL document CHEMBL5606458, “ASAP - ZIKV NS2B-NS3 protease fluorescence single point” (2024)
# Screen size: about 2,700 compounds; about 160 (5.9%) showed an effect of 50% or more. This is one part of a sample in which strong results are shown more often than they occur.
# Target: Nonstructural protein 3 (Zika virus) (UniProt A0A024AXB9)
# Sequence (A0A024AXB9 as listed by the source): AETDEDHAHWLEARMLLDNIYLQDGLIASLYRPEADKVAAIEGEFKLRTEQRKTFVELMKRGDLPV
compound,measurement,setting,value
CCn1ccnc(N2CC[C@H](c3ccn[nH]3)C2)c1=O,inhibition,"PRVABC59, Concentration 49.5 uM, Number of replicates 2.0, Standard deviation 1.2586397664505307 %",6.21%
same,inhibition,"PRVABC59, Concentration 99.01 uM, Number of replicates 2.0, Standard deviation 2.3660377586558408 %",15.1%
same,inhibition,"PRVABC59, Concentration 198.0 uM, Number of replicates 2.0, Standard deviation 2.03279173119948 %",28.1%
NCc1cccc(NC(=O)[C@@H](NC(=O)OCc2ccccc2)c2ccc(F)cc2)c1,inhibition,"PRVABC59, Concentration 49.5 uM, Number of replicates 2.0, Standard deviation 0.5315909510099626 %",1.43%
same,inhibition,"PRVABC59, Concentration 99.01 uM, Number of replicates 2.0, Standard deviation 0.7442277023062145 %",8.36%
same,inhibition,"PRVABC59, Concentration 198.0 uM, Number of replicates 2.0, Standard deviation 0.5134389777058966 %",25.7%
NCc1cccc(NC(=O)[C@@H](NC(=O)OCc2ccccc2)c2ccc(F)c(F)c2)c1,inhibition,"PRVABC59, Concentration 49.5 uM, Number of replicates 2.0, Standard deviation 0.33969955290034887 %",-2.45%
same,inhibition,"PRVABC59, Concentration 99.01 uM, Number of replicates 2.0, Standard deviation 0.8168349211729018 %",6.3%
same,inhibition,"PRVABC59, Concentration 198.0 uM, Number of replicates 2.0, Standard deviation 1.2939689407463024 %",43.9%
NCc1cccc(CNC(=O)[C@@H](NC(=O)OCc2ccccc2)c2ccc(OCc3ccccc3)cc2)c1,inhibition,"PRVABC59, Concentration 49.5 uM, Number of replicates 2.0, Standard deviation 0.160775728553173 %",99.2%
same,inhibition,"PRVABC59, Concentration 99.01 uM, Number of replicates 2.0, Standard deviation 0.12446874737194843 %",99%
same,inhibition,"PRVABC59, Concentration 198.0 uM, Number of replicates 2.0, Standard deviation 0.3293253590204834 %",98.1%
NCc1cccc(NC(=O)Cc2ccc(OCc3ccccc3)cc2)c1,inhibition,"PRVABC59, Concentration 49.5 uM, Number of replicates 2.0, Standard deviation 0.6755896628980406 %",-0.82%
same,inhibition,"PRVABC59, Concentration 99.01 uM, Number of replicates 2.0, Standard deviation 0.4165875428765907 %",8.98%
same,inhibition,"PRVABC59, Concentration 198.0 uM, Number of replicates 2.0, Standard deviation 2.4964043674210097 %",40.9%
NCc1cccc(NC(=O)c2ccc(OCc3ccccc3)cc2)c1,inhibition,"PRVABC59, Concentration 49.5 uM, Number of replicates 2.0, Standard deviation 1.3665778981704908 %",1.2%
same,inhibition,"PRVABC59, Concentration 99.01 uM, Number of replicates 2.0, Standard deviation 3.6407499729049095 %",22.5%
same,inhibition,"PRVABC59, Concentration 198.0 uM, Number of replicates 2.0, Standard deviation 29.263434924261905 %",26.6%
C[C@@H](C(=O)Nc1cccc(CN)c1)c1ccc(OCc2ccccc2)cc1,inhibition,"PRVABC59, Concentration 49.5 uM, Number of replicates 2.0, Standard deviation 0.17467234529733644 %",-0.009%
same,inhibition,"PRVABC59, Concentration 99.01 uM, Number of replicates 2.0, Standard deviation 10.257482850017862 %",21.6%
same,inhibition,"PRVABC59, Concentration 198.0 uM, Number of replicates 2.0, Standard deviation 0.22285904793408415 %",62.2%
CCCCCC(=O)N[C@H](C(=O)NCc1ccc(NC(=N)N)cc1)c1ccc(OCc2ccccc2)cc1,inhibition,"PRVABC59, Concentration 49.5 uM, Number of replicates 2.0, Standard deviation 4.889627391275408 %",4.26%
same,inhibition,"PRVABC59, Concentration 99.01 uM, Number of replicates 2.0, Standard deviation 2.962062980256652 %",19.3%
same,inhibition,"PRVABC59, Concentration 198.0 uM, Number of replicates 2.0, Standard deviation 2.9458988209157537 %",67.5%
NCc1cccc(NC(=O)[C@@H](NC(=O)OCc2ccccc2)c2ccc(Br)cc2)c1,inhibition,"PRVABC59, Concentration 49.5 uM, Number of replicates 2.0, Standard deviation 0.867338983981324 %",10%
same,inhibition,"PRVABC59, Concentration 99.01 uM, Number of replicates 2.0, Standard deviation 0.4728161592371566 %",98.2%
same,inhibition,"PRVABC59, Concentration 198.0 uM, Number of replicates 2.0, Standard deviation 0.18671930544775084 %",97.9%
c1ccc2c([C@H]3CCN(CCC4CCOCC4)C3)c[nH]c2c1,inhibition,"PRVABC59, Concentration 49.5 uM, Number of replicates 2.0, Standard deviation 1.2406953242285323 %",12.1%
same,inhibition,"PRVABC59, Concentration 99.01 uM, Number of replicates 2.0, Standard deviation 0.23839741086829247 %",18.5%
same,inhibition,"PRVABC59, Concentration 198.0 uM, Number of replicates 2.0, Standard deviation 0.8459297336369422 %",27.9%
O=S(=O)(Nc1ccc(Oc2ccccc2Cl)cc1)c1c[nH]c2ccc(Cl)cc12,inhibition,"PRVABC59, Concentration 49.5 uM, Number of replicates 2.0, Standard deviation 1.8433959322838933 %",11%
same,inhibition,"PRVABC59, Concentration 99.01 uM, Number of replicates 2.0, Standard deviation 3.1252865977713378 %",14.3%
same,inhibition,"PRVABC59, Concentration 198.0 uM, Number of replicates 2.0, Standard deviation 3.9544884158217 %",39%
O=C1NCc2ccccc2C12CCN(Cc1cc3ccc(F)cc3[nH]1)CC2,inhibition,"PRVABC59, Concentration 49.5 uM, Number of replicates 2.0, Standard deviation 3.3747851513626115 %",6.9%
same,inhibition,"PRVABC59, Concentration 99.01 uM, Number of replicates 2.0, Standard deviation 2.4802388593809592 %",13.2%
same,inhibition,"PRVABC59, Concentration 198.0 uM, Number of replicates 2.0, Standard deviation 2.1357042200194405 %",18.5%
NC1(c2cccc(NC(=O)[C@@H](NC(=O)OCc3ccccc3)c3ccc(OCc4ccccc4)cc3)c2)CCC1,inhibition,"PRVABC59, Concentration 49.5 uM, Number of replicates 2.0, Standard deviation 2.468656231060589 %",14.2%
same,inhibition,"PRVABC59, Concentration 99.01 uM, Number of replicates 2.0, Standard deviation 1.4495575723595426 %",30.7%
same,inhibition,"PRVABC59, Concentration 198.0 uM, Number of replicates 2.0, Standard deviation 0.13484294125181392 %",82.7%
CCCCCC(=O)N[C@H](C(=O)NCc1cccc(CN)c1)c1ccc(OCc2ccccc2)cc1,inhibition,"PRVABC59, Concentration 49.5 uM, Number of replicates 2.0, Standard deviation 0.8118332703664171 %",-3.7%
same,inhibition,"PRVABC59, Concentration 99.01 uM, Number of replicates 2.0, Standard deviation 11.543494465765306 %",89.7%
same,inhibition,"PRVABC59, Concentration 198.0 uM, Number of replicates 2.0, Standard deviation 0.4445743989869767 %",99%
NCc1ccc(NC(=O)[C@@H](NC(=O)OCc2ccccc2)c2ccc(OCc3ccccc3)cc2)cc1,inhibition,"PRVABC59, Concentration 49.5 uM, Number of replicates 2.0, Standard deviation 1.551749181482573 %",7.22%
same,inhibition,"PRVABC59, Concentration 99.01 uM, Number of replicates 2.0, Standard deviation 2.287213711046402 %",11.8%
same,inhibition,"PRVABC59, Concentration 198.0 uM, Number of replicates 2.0, Standard deviation 0.9961100816492645 %",23%
CCCCCC(=O)N[C@H](C(=O)NCc1ccc(N)nc1)c1ccc(OCc2ccccc2)cc1,inhibition,"PRVABC59, Concentration 49.5 uM, Number of replicates 2.0, Standard deviation 0.04494641077638166 %",-2.18%
same,inhibition,"PRVABC59, Concentration 99.01 uM, Number of replicates 2.0, Standard deviation 0.3023657059020049 %",1.76%
same,inhibition,"PRVABC59, Concentration 198.0 uM, Number of replicates 2.0, Standard deviation 0.018387068425059654 %",-1.18%
NCc1cccc(NC(=O)[C@@H](NC(=O)OCc2ccccc2)c2ccc(OCc3ccccc3)cc2)c1,inhibition,"PRVABC59, Concentration 49.5 uM, Number of replicates 2.0, Standard deviation 0.012122107981309298 %",99.6%
same,inhibition,"PRVABC59, Concentration 99.01 uM, Number of replicates 2.0, Standard deviation 0.01616281064174573 %",99.1%
same,inhibition,"PRVABC59, Concentration 198.0 uM, Number of replicates 2.0, Standard deviation 0.06465124256698292 %",97.8%
CCCCCC(=O)N[C@H](C(=O)N1CCC(CN)CC1)c1ccc(OCc2ccccc2)cc1,inhibition,"PRVABC59, Concentration 49.5 uM, Number of replicates 2.0, Standard deviation 1.1847944417619873 %",5.06%
same,inhibition,"PRVABC59, Concentration 99.01 uM, Number of replicates 2.0, Standard deviation 0.3935504126553241 %",10.8%
same,inhibition,"PRVABC59, Concentration 198.0 uM, Number of replicates 2.0, Standard deviation 0.8347422741682105 %",26.5%
